# High-throughput results from PubChem.
# T cruzi growth-1 – T. cruzi intracellular proliferation inhibitors, primary screen, cell-based, beta-gal Tulahuen parasites, NIH3T3 host, luminescence; T. cruzi beta-gal in NIH3T3, GalScreen luminescence, 90 h; inhibition, % at 8.34 µM; hit rate 5.9% among 77,000;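 active means mean inhibition above about 93%, with at least 55% of replicates each passing it, limit read from the data, passing the limit was not always enough; inconclusive means only one of those two conditions holds; inactive means neither condition holds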
# Pf Dd2 growth – P. falciparum Dd2 growth inhibitors, primary screen, SYBR Green fluorescence, single dose replicates; hit rate 2.3% among 94,000; 72 h; hits give low values; activity change, % at 10 µM; in the data active means activity change below about -80%; inconclusive means no clear call, values can overlap the other calls
# C diff HTS – C. difficile growth inhibitors, primary screen, HTS; Clostridium difficile clinical isolate growth, OD600, 24 h; hits give low values; AID 1259249, 2017; hit rate 0.25% among 86,000; growth activity, negative = inhibition, % at 16 µg/mL (by protocol);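 active means mean growth activity at or below -80% and every replicate also at or below -80%; inconclusive means mean at or below -80% but some replicate above -80%; inactive means mean growth activity above -80%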;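 further: 0% = DMSO wells and -100% = levofloxacin 16 µg/mL wells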
# T cruzi growth-2 – T. cruzi intracellular proliferation inhibitors, confirmation, cell-based, NIH3T3 host, beta-gal parasite, luminescence, cherry-pick | shares compounds with T cruzi growth-1 | T. cruzi beta-gal in NIH3T3, GalScreen luminescence, 90 h | inhibition, % at 8.35 µM | hit rate 72% among 5,600;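 active means mean replicate inhibition above about 95% and at least 55% of replicates individually reaching it, limit read from the data; inconclusive means only one of the two criteria is met; inactive means neither criterion is met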
# T cruzi growth-3 – inhibitors of intracellular T. cruzi replication, confirmation, NIH3T3 host cells, beta-gal parasites, cherry-pick, set 2 | shares compounds with T cruzi growth-1 | T. cruzi beta-gal in NIH3T3, GalScreen luminescence, 90 h | inhibition, % at 2.09 µM | hit rate 21% among 5,600;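 active means mean inhibition above about 95%, with at least 55% of replicates also reaching it, limit read from the data; inconclusive means meets just one of the two conditions; inactive means meets neither condition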;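 further: plate controls were neutral control median for no effect and positive control median for full effect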
# NIH3T3 tox – cytotoxicity in mouse NIH/3T3 fibroblasts, confirmation, cytotoxicity control for T. cruzi proliferation inhibitor project, cell-based, cherry-pick, single point; hit rate 14% among 5,600; shares compounds with T cruzi growth-1; cytotoxicity (signal decrease), % at 8.35 µM; NIH/3T3 viability, CellTiter-Glo ATP luminescence, 90 h;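 active means mean signal decrease across replicates above about 35% based on untreated-well scatter, with enough replicates individually passing, limit read from the data; inconclusive means no rule stated though some were filed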;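 further: 0% = median of neutral control wells and 100% = median of positive control wells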
# 3T3 cytotox 2 – NIH/3T3 fibroblast cytotoxicity, confirmation, cytotoxicity control, cell-based, cherry-pick, single point, set 2 | shares compounds with T cruzi growth-1 | NIH/3T3 viability, CellTiter-Glo ATP luminescence, 90 h | inhibition, % at 24.9 µM | hit rate 56% among 5,600 | AID 651744, 2012;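 active means mean loss of cell viability signal at or above a set limit, and enough replicates individually reaching it; inconclusive means meets only the mean limit or only the replicate share; inactive means meets neither condition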;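 further: 0% = median of neutral control wells and 100% = median of positive control wells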
# An asterisk follows results filed as active; ? = inconclusive; · = not tested or not shown. Compounds with a hit are over-represented: about 6.7% of the library has one in this group of screens.
SMILES,T cruzi growth-1,Pf Dd2 growth,C diff HTS,T cruzi growth-2,T cruzi growth-3,NIH3T3 tox,3T3 cytotox 2
Cc1noc(C)c1NC(=O)NCC[C@H]1CC[C@H](NC(=O)Nc2cccc(Cl)c2)[C@@H](CO)O1,1.9,-10.7,·,·,·,·,·
C[C@@H]1CN([C@@H](C)CO)C(=O)c2cc(NS(=O)(=O)c3ccc(Cl)cc3)ccc2O[C@H]1CN(C)Cc1ccc(-c2ccccc2)cc1,109.4*,19.1,11.0,105.6*,80.4,-2.3,104.2*
CN1c2ccc(C#Cc3cccnc3)cc2[C@@H]2[C@@H](CCN2S(=O)(=O)c2ccc(F)cc2)[C@H]1CO,84.6,-69.7,-6.1,·,·,·,·
C[C@H]1CN([C@@H](C)CO)C(=O)c2c(c3ccccc3n2C)-c2ccccc2CO[C@H]1CN(C)C(=O)Nc1ccccc1,46.9,-37.5,·,·,·,·,·
C[C@@H]1CN([C@H](C)CO)C(=O)c2cc(C#Cc3ccccc3F)cnc2O[C@@H]1CN(C)C(=O)Cc1ccncc1,76.1,-79.2,8.4,·,·,·,·
CN1c2ccc(Br)cc2[C@@H]2[C@@H](CCN2S(=O)(=O)c2ccccc2F)[C@H]1CO,58.3,4.2,-3.7,·,·,·,·
COc1ccccc1-c1ccc([C@H]2[C@@H](C#N)N(C(=O)C3CC3)[C@H]2CO)cc1,98.9*,0.5,13.2,88.3,48.9,2.3,21.0
COc1cccc(-c2ccc3c(c2)[C@H]2[C@H](CCN2C(=O)CN2CCOCC2)[C@@H](CO)N3)c1,?,-16.2,-9.4,87.2,33.7,-8.7,-2.4
CS(=O)(=O)N1[C@H](C#N)[C@@H](c2ccccc2-c2ccc(F)cc2)[C@@H]1CO,·,-23.7,-2.0,·,·,·,·
C[C@@H]1CN([C@@H](C)CO)C(=O)Cc2cc(NC(=O)CCN3CCOCC3)ccc2O[C@@H]1CN(C)Cc1ccc(C(F)(F)F)cc1,12.2,-33.4,-16.9,·,·,·,·
CN(C)C(=O)c1ccc(-c2cccc(-c3nc(C(=O)NC4CCCCC4)cc4c3[C@@H](CCO)N([S@](=O)C(C)(C)C)C4)c2)cc1,72.4,-73.6,·,·,·,·,·
O=C(C[C@@H]1C[C@H]2c3cc(NC(=O)C4CCC4)ccc3O[C@H]2[C@@H](CO)O1)NCC1CC1,-4.1,-20.4,-1.7,·,·,·,·
CC(C)CC#Cc1ccc2c(c1)O[C@@H](CN(C)S(=O)(=O)c1cccc(F)c1)[C@H](C)CN([C@@H](C)CO)S2(=O)=O,110.2*,?,10.4,?,114.6*,33.6,68.2*
C[C@@H]1CCCCO[C@H](CN(C)Cc2ccncc2)[C@H](C)CN([C@@H](C)CO)C(=O)c2cc(NS(C)(=O)=O)ccc2O1,104.0*,30.8,0.4,18.6,-10.6,-20.4,-1.6
O=C(c1cccc(F)c1)N1CCCCN2[C@@H](CO)[C@@H](c3ccc(/C=C/c4ccccc4)cc3)[C@@H]2C1,109.1*,-64.2,-74.5,101.4*,79.4,65.9*,104.9*
C[C@@H]1CN([C@H](C)CO)C(=O)c2cc(NS(=O)(=O)c3cccs3)ccc2O[C@@H](C)CCCCO[C@@H]1CN(C)C(=O)CCCN(C)C,·,25.3,10.6,·,·,·,·
O=S(=O)(N[C@H]1CC[C@@H](CCn2cc(-c3cccc(F)c3)nn2)O[C@H]1CO)c1ccc(Cl)cc1,111.4*,-42.2,·,55.8,26.7,-13.4,18.5
C[C@H]1CCCCO[C@@H](CN(C)C(=O)Nc2ccccc2)[C@@H](C)CN([C@@H](C)CO)C(=O)c2cc(NC(=O)Cc3ccccc3)ccc2O1,27.1,7.4,·,·,·,·,·
O=C(c1ccc(F)cc1)N1CCCCN2[C@H](CO)[C@@H](c3ccc(-c4ccc(F)cc4)cc3)[C@H]2C1,111.0*,17.9,10.1,104.1*,67.9,36.9*,103.2*
COc1ccc2c3c([nH]c2c1)[C@@H](CO)N(Cc1ccccc1Cl)CC31CN(C(=O)C2CC2)C1,·,-70.8,4.7,·,·,·,·
Cc1ccccc1S(=O)(=O)N1CC[C@@H]2[C@H]1c1cc(-c3cccc(F)c3)ccc1N(C)[C@H]2CO,46.0,7.1,25.1,·,·,·,·
